High-throughput results as filed in PubChem.
The list is not random: actives were taken first. Their share in the collection is about 6.2%.
HCMV inh = human cytomegalovirus inhibition. HFF cells, HCMV-luciferase reporter, 72 h; stronger effect = lower value. activity change, negative = inhibition, % at 57.5 µM. 410,000 compounds, 4.5% hits. AID 1259415; in the data active means activity change below about -60%; inconclusive means no clear call, values can overlap the other calls; inactive means above about -39%
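Human foreskin fibroblasts infected with luciferase-reporter HCMV at MOI 1 PFU/cell, compounds at two doses. Luciferase measured 72 h post infection; normalized to buffer-only basal and Salinomycin (10uM) controls.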
Lassa entry inh = blocks Lassa virus binding to or entry into cells. Potency, µM (highest dose often 37.9 µM), without a hit: at the top dose activity change, negative = inhibition, most hits filed as inhibitors. Lassa virus pseudotype entry inhibition, cell reporter. 300,000 compounds, 1.2% hits. AID 540256; calls by dose curve; tested in HEK293 cells; further: potency means the concentration at half of the fitted maximal effect; nearly all actives have a fitted effect of over 50% in size
FMDV antiviral = antivirals against foot and mouth disease virus; 410,000 compounds, 1.2% hits; AID 1159524; Potency, µM (series often up to 57.9 µM), inactives show at the highest dose activity change, negative = inhibition, hits mostly inhibitors; FMDV antiviral cell-based qHTS; calls by dose curve; tested in HEK293T cells; further: read-out not given here; potency means the concentration at half of the fitted maximal effect; nearly all actives have a fitted effect of over 45% in size
MARV entry inh = inhibitors of Marburg virus binding or cell entry. Marburg virus pseudotyped entry inhibition, cell reporter. Potency, µM (titrated, usually from 37.8 µM), without a hit: at the highest dose activity change, negative = inhibition, actives largely listed as inhibitors. 300,000 compounds, 1.8% hits. AID 540276; calls by dose curve; tested in HEK293 cells; further: potency means the concentration at half of the fitted maximal effect
The depositor's hits bear a star; ? = inconclusive; / = not tested or not shown; + = active, no number; ! = not active in a repeat; [ ] = dose if it differs, or a comment. On the % scale 0 is the no-effect control and ±100 the full control effect.

SMILES	HCMV inh	Lassa entry inh	FMDV antiviral	MARV entry inh
CCN1CCN(c2sc(S(=O)(=O)CC)nc2S(=O)(=O)c2ccc(C)cc2)CC1	-72*	/	-2%	/
COc1ccc(OC)c(CCNC(=O)C(C)n2nc(C)c3c(C)n(-c4ccc(C)cc4)nc3c2=O)c1 (stereo not given)	-77*!	-16%[46.1 µM]	3.5µM*	/
COc1cccc(Nc2sc(C(=O)c3ccc(Cl)cc3)c(N)c2C(=O)NCCc2ccc(OC)c(OC)c2)c1	36	-24%[46.1 µM]	-16%	/
CCN(CCCCCN(C)C)Cc1cc2ccccc2o1	-23	?	0%	10µM*
COC/C=C/C1=CC2=CC(=O)C(C)(OC(=O)c3cnc4ccccc4n3)C(=O)C2=CN1Cc1ccccc1 (stereo not given)	1	/	14µM*	19%[14.2 µM]
O=C(Nc1ccncc1)OCc1ccccc1	-16	-6%	-21%	?
COc1cccc(C=C(C(C)=O)C(=O)c2ccccc2)c1	4	/	20µM*	/
CCOc1ccc(Cc2c(C)[nH]c3ccc(C(=O)O)cc3c2=S)cc1	-79*	?	-11%	-5%
COc1ccc(C2=Nn3c(nnc3-c3ccccc3F)SC2)cc1OCC1CC1	-98*	/	?	/
CCc1cc2c(NCc3ccccc3)nc(C)nc2s1	-84*	/	?	/
CS(=O)(=O)c1ccc(C(=O)OCC(=O)NC(=O)C2CCCCC2)cc1[N+](=O)[O-]	-77*	?	22µM*	?
O=C(O)c1ccc(-n2c(/C=C\c3ccc(O)cc3)nc3ccccc3c2=O)cc1	-14	-14%[46.1 µM]	-22%	/
COc1ccc(-c2csc(CCn3nc(C)cc3C)n2)cc1	-7	?	-29%	?
O=C(O)c1cc(N/N=C/c2ccc3c(c2)OCO3)ccc1Cl	98	?	14µM*	2.5µM*
COc1cnc(-c2ccccn2)nc1Oc1ccc(Cl)c2ccccc12	-100*	?	3.2µM*	?
COc1cccc(CSc2nnc(-c3ccncc3)n2N)c1	-69*	?	-2%	?
COc1ccc(-c2c(-c3ccccc3)c(C(=O)C(=O)NCCCN(C)C)n3ccc4cc(OC)c(OC)cc4c23)cc1OC	-96*	-13%	32%	?
CCN(CC)S(=O)(=O)c1ccc2c(c1)c(=O)c(C(=O)NCCCN(C)c1ccccc1)cn2C	23	-30%	?	-24%
COc1ccccc1NC(=S)NNC(=O)c1cc(C)nn1C	-103*	2%	-1%	?
C=C(C(=O)c1ccccc1)C(c1ccccc1)C(C)C(=O)c1ccccc1 (stereo not given)	-89*	?	?	?
O=C(Nc1cccc(O)c1)c1noc2c1CCCCC2	-61*	?	/	?
FC(F)(F)c1cccc(CNC(=S)Nc2ccccc2)c1	-72*	0%	18%	-17%[46.1 µM]
Cc1cc(C)c(Cc2c(C)nc3c(C(=O)NCc4ccco4)cnn3c2C)c(C)c1	-99*	-15%	18µM*	?
COC(=O)C1CCN(c2nc3ccccc3nc2[C@@H](C#N)C(=O)NCCc2ccccc2)CC1	/	/	/	0%
O=Nc1ccccn1	26	/	/	/
SMILES	HCMV inh	Lassa entry inh	FMDV antiviral	MARV entry inh
O=[N+]([O-])c1cccc(COc2ccc(CN3CCCCC3)cc2)c1	-5	/	18%	/
COC(=O)[C@H]1[C@H](CCc2ccccc2)NC(=O)N(Cc2ccccc2)[C@H]1C	/	?	/	-15%[14.2 µM]
Cc1ccc(Cl)cc1N1CCN(C(c2ccc(C#N)cc2)c2nnnn2C2CCCC2)CC1 (stereo not given)	?	-18%	-4%	5.8µM*
CNC(C)Cc1ccc(OC)cc1 (stereo not given)	4	/	/	/
O=C(c1ccco1)N1CCC2(CCN(Cc3cc(C(F)(F)F)cc(C(F)(F)F)c3)CC2)CC1	/	/	-27%	/
Cc1cc(=O)n2c3c(c4c(cc13)c(CN(C)C)cc(=O)n4C)OC2	-72*	-15%	6%	?
Cc1ccccc1NS(=O)(=O)c1cc(C(=O)Nc2cccc([N+](=O)[O-])c2)ccc1C	-95*	11µM*	-71%	?
O=C(Nc1cccc(Cl)c1)c1nc[nH]c1C(=O)Nc1ccccc1F	?	/	-24%	/
Cc1cc(C)n(-c2nc(NC(C)(C)C)nc(NC(C)(C)C)n2)n1	?	10%	?	?
Cc1ccc2cc(CN(C(=O)c3ccc4c(c3)OCO4)C3CC3)c(N(C)C)nc2c1	/	/	2%	/
C=CCn1c(SCC(=O)N2CCN(c3ccccc3)CC2)nnc1-c1ccco1	-29	-11%	-10%	-5%
COCCNC(=O)CN1C(=O)c2cccnc2Oc2ccc(Cl)cc21	+	2%[46.1 µM]	4%	/
CCOc1ccccc1NC(=O)c1ccc(OCC)c([N+](=O)[O-])c1	-65*	14%	-22%	15%
CCCc1cc(NC(=O)COC(=O)c2nccnc2N)n(-c2ccccc2)n1	-104*	/	-6%	/
Cc1c(C(=O)NC2CCCCCC2)sc2ncnc(NCC3CCCO3)c12 (stereo not given)	/	/	-9%	/
COc1ccccc1-c1c(C)nn2c(N)c(-c3ccccc3)cnc12	-82*	-9%[46.1 µM]	-11%	?
Cc1cc(C(=O)CN2C(=O)c3ccccc3S2(=O)=O)c(C)n1-c1ccccc1	-89*	1.6µM*	?	8.9µM*
CCN1CCN(c2sc(S(C)(=O)=O)nc2S(=O)(=O)c2ccc(C)cc2)CC1	-91*	/	8%	/
C[C@@H]1CC2=CCCC2[C@]2(O1)C(=O)N(Cc1ccc(Br)cc1)c1cccc(Br)c12 (stereo not given in full)	/	?	/	-25%[14.2 µM]
CCCC(=O)Nc1nnc(-c2ccc(Cl)s2)o1	7	/	45%	/
CC(C)NC(=O)NC(=O)COc1ccc(Br)cc1Br	49	7.3µM*	-24%	6.5µM*
CS(=O)(=O)Nc1cccc(-c2ccc3ncnc(NC4CC4)c3c2)c1	/	/	-26%	/
COc1cc(N)c(Cl)cc1C(=O)N[C@H]1CCN(CCCOc2ccc(F)cc2)C[C@H]1OC	-94*	/	?	/
CC1CCN(CCCNC(=O)c2cn(C)c3ccc(S(=O)(=O)N4CCCC4)cc3c2=O)CC1	-108*	26%	3%	-13%
O=C(/C=C/c1ccc(F)cc1)NCc1cccs1	16	?	54%	-8%
SMILES	HCMV inh	Lassa entry inh	FMDV antiviral	MARV entry inh
Clc1cccc(CNc2nnnn2-c2ccccc2)c1	-84*	-2%	9%	?
Cc1ccc(OCC(=O)c2cc(C)c(C)cc2C)c([N+](=O)[O-])n1	67	-5%	-18%	-1%
COCCn1c(C)cc(C(=O)COC(=O)c2cccnc2SC)c1C	53	?	-64%	?
CCCCCOC(=O)[C@H](C)c1c(C)[nH]c(=S)[nH]c1=O	/	/	/	4%
CC(=O)c1ccc(N2CCN(c3ncnc4c3c(-c3ccccc3)cn4-c3ccc(Cl)cc3)CC2)cc1	-14	?	-14%	/
O=C(Nc1cc(C(F)(F)F)ccc1F)C1CCCCC1	-106*	20%	-9%	?
